Test results reported in PubChem BioAssay.
Several values for one entry are separate records, joined by “and”; a condition that tells them apart may be missing. Equal entries are not always repeated.

Assay: MM1S cell viability effects, profiling panel, calcein-AM fluorescence, 48 h, basal (AID 1165);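 also: viability of MM1S multiple myeloma cells under basal unstimulated conditions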
Details: higher = more signal
Also: test concentration not given here.

**Q.** For `C=CCN(Cc1ccccc1)C(=O)C1N(CCOCCO)C(=O)C2C(C(=O)O)C3C=CC21O3` (centres undefined), which z-score is on record?
**A.** 0.443 and 1.02

**Q.** With `C=CC[C@@H](O)c1ccc(O)c2ccccc12` as the compound, how does the z-score read?
**A.** -2.77 and -2.68

**Q.** Which z-score does the source give for `CO[C@@H]1C=CCC(=O)N2CCC[C@H]2C(=O)OC[C@H](C)C(=O)OC[C@H]1C` here?
**A.** 0.383

**Q.** Which z-score does the source give for `CN1C(=O)C2CC=C([C@H]3Oc4ccccc4S(=O)(=O)N4CCC[C@@H]34)CC2C1=O` (some centres undefined) here?
**A.** 0.49 and 0.288

**Q.** For `CCOC(=O)c1ccc(NC(=O)O[C@H]2[C@H](OC(=O)Nc3ccccc3)[C@@H](OC(=O)Nc3ccccc3)[C@@H](OC)O[C@@H]2CO)cc1`, which z-score is on record?
**A.** -1.83 and -2.21

**Q.** With `C=CCN(Cc1ccccc1)C(=O)C(c1cccs1)N(C(=O)/C=C\C(=O)O)c1c(Cl)cccc1CO` (centres undefined) as the compound, how does the z-score read?
**A.** 1.21 and 1.6

**Q.** Which z-score does the source give for `CC(CO)N1C(=O)[C@@H]2C3C(=O)OCCC=C[C@H]3OC23C=CCN(CCN2CCOCC2)C(=O)[C@@H]13` (some centres undefined) here?
**A.** 0.19 and 0.248

**Q.** With `CO[C@H]1COC(=O)CC=C[C@@H](C)COC(=O)[C@@H](OCc2ccccc2)C=C[C@@H]1C` as the compound, how does the z-score read?
**A.** 0.301

**Q.** Which z-score does the source give for `CCCC[C@@H]1CN2[C@@H](CC[C@@H](C)[C@@H]2c2ccc(Br)cc2)C(=O)O1` here?
**A.** -1.1 and 0.516

**Q.** With `CCN1C(=O)[C@H]2[C@H]3[C@H](O)[C@H](O)CC(=NOC[C@@H](O)COCc4ccco4)[C@@H]3CC[C@H]2C1=O` as the compound, how does the z-score read?
**A.** 0.0026 and 0.228

**Q.** For `C=CCN(CCCCC)C(=O)C(c1cccs1)N(C(=O)/C=C\C(=O)O)c1ccc(CCO)cc1` (centres undefined), which z-score is on record?
**A.** 1.78 and 1.21

**Q.** Which z-score does the source give for `C=CCN(C(=O)C1N(c2c(Cl)cccc2CO)C(=O)C2C(C(=O)O)C3C=CC21O3)c1ccc(OC)cc1` (centres undefined) here?
**A.** 0.972 and -0.224

**Q.** With `C=CCN(CCCC)C(=O)C1N(C(C)(C)CO)C(=O)C2C(C(=O)O)C3C=CC21O3` (centres undefined) as the compound, how does the z-score read?
**A.** 1.09 and -0.12

**Q.** With `C=C[C@@H](C)[C@@H](O)c1ccc(OCCO)cc1` as the compound, how does the z-score read?
**A.** 0.958 and -0.872

**Q.** Which z-score does the source give for `C=CCN(CCCCC)C(=O)C1N(C(C)(C)CO)C(=O)C2C(C(=O)O)C3C=CC21O3` (centres undefined) here?
**A.** 0.369 and -0.0102

**Q.** With `CCOC(=O)[C@@H]1CC2O[C@]23C[C@@H]1C(=O)N1CCC[C@@H]1[C@H]3O[Si](C)(C)C(C)(C)C` (some centres undefined) as the compound, how does the z-score read?
**A.** 0.0049 and -3.22

**Q.** Which z-score does the source give for `CCOC(=O)C[C@H]1[C@H](OC(=O)c2ccccc2-c2ccccc2)[C@@H](NC(=O)Cc2ccc(OC)cc2)c2cc(OCCCO)ccc2N1C(=O)Cc1ccc(OC)cc1` here?
**A.** 0.902 and -0.0317

**Q.** Which z-score does the source give for `COC(=O)CC=C[C@@H](C)[C@@H](CO)NS(=O)(=O)c1ccc(C)cc1` here?
**A.** -0.243 and 0.811

**Q.** For `C[N+](C)(C)CCCCCCNC(=O)[C@@H]1C[C@@H]2C(=O)N[C@@H](CCCC[N+](C)(C)C)C(=O)N2[C@@H]1c1ccc(O)cc1`, which z-score is on record?
**A.** 0.814 and -0.514

**Q.** With `COC(=O)C1=C(C)N(Cc2ccccc2)C2=C3C(=O)CCC[C@@H]3[C@@](O)(C(=O)OC)C(=O)N2[C@@H]1c1ccccc1` as the compound, how does the z-score read?
**A.** -2.99

**Q.** Which z-score does the source give for `O=C1C[C@]2(c3ccc([N+](=O)[O-])cc3)C(=O)N(Cc3ccccc3)c3cc(CO)ccc3[C@H]2N1C1CCCCC1` here?
**A.** -0.514 and -2.14

**Q.** For `CC(C)=CCCC(C)=CCON=C1C[C@@H](O)[C@@H](O)[C@@H]2[C@@H]3C(=O)N([C@@H](C)c4ccccc4)C(=O)[C@@H]3CC[C@H]12`, which z-score is on record?
**A.** -2.88

**Q.** For `C[C@@H]1CC[C@H]2C(=O)NC[C@@H](O)CN2[C@H]1c1ccc(Br)cc1`, which z-score is on record?
**A.** 0.211 and -0.52

**Q.** For `COc1ccc(O[C@H]2C=C[C@@H](c3ccccc3)O[C@@H]2COC(=O)CCC(C)=NO[C@H](C)c2cn([C@H](CO)Cc3ccccc3)nn2)cc1`, which z-score is on record?
**A.** -0.764 and -2.3

**Q.** Which z-score does the source give for `C=CCN(CCCC)C(=O)C(c1cccs1)N(C(=O)/C=C\C(=O)O)c1c(Cl)cccc1CO` (centres undefined) here?
**A.** 1.43 and 1.51

**Q.** For `CC(CO)N1C(=O)[C@@H]2C3C(=O)OCCC=C[C@H]3OC23C=CCN(c2ccc(Cl)cc2)C(=O)[C@@H]13` (some centres undefined), which z-score is on record?
**A.** -0.725 and -0.182

**Q.** With `C=CCN(C(=O)C(c1cccs1)N(CCOCCO)C(=O)/C=C\C(=O)O)C(C)(C)C` (centres undefined) as the compound, how does the z-score read?
**A.** 1.62 and 0.903

**Q.** Which z-score does the source give for `C=C[C@H](OC)[C@@H](O)c1ccc(O)c(F)c1` here?
**A.** -1.17 and 1.06

**Q.** Which z-score does the source give for `CC(CO)N1C(=O)[C@@H]2C3C(=O)OCCC=C[C@H]3OC23C=CCN(C(C)(C)C)C(=O)[C@@H]13` (some centres undefined) here?
**A.** -0.388 and 0.885

Assay: basal RPMI8226 viability, no added stimulus, profiling panel, cell-based, calcein-AM fluorescence, 48 h, PK04 Diversity Set (AID 1166);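 also: cells grown under basal conditions without added stimulus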
Details: RPMI8226 myeloma viability, higher = more signal

**Q.** Which z-score does the source give for `COC(=O)C1=C(C)N(Cc2ccccc2)[C@]23O[C@](C(=O)OC)(C(=O)N2[C@@H]1c1ccccc1)[C@@H](C(=O)OC)[C@H]3C(=O)OC` here?
**A.** 0.248 and 0.636

**Q.** Which z-score does the source give for `CO[C@@H]1COC(=O)CC=C[C@H](C)COC(=O)[C@H](C)NC(=O)CC=C[C@H]1C` here?
**A.** 0.353

**Q.** With `COC(=O)C1=C(C)N(Cc2ccccc2)C2=C(C(C)=O)[C@H](c3ccccc3)[C@@](O)(C(=O)OC)C(=O)N2[C@@H]1c1ccccc1` as the compound, how does the z-score read?
**A.** 0.604 and 0.984

**Q.** For `C[N+](C)(C)CCCCNC(=O)[C@H]1C[C@H]2C(=O)N[C@@H](CCCC[N+](C)(C)C)C(=O)N2[C@H]1c1cccc(OCCO)c1`, which z-score is on record?
**A.** 0.267 and 0.461

**Q.** With `CCOC(=O)NN=C1C[C@@H](O)[C@@H](O)[C@@H]2[C@@H]3C(=O)N(Cc4ccc5c(c4)OCO5)C(=O)[C@@H]3CC[C@@H]12` as the compound, how does the z-score read?
**A.** 0.466
